According to PubChem BioAssay (NCI):
The panel holds about 79,000 compounds, 15% with a hit somewhere; the sample as a whole holds those more often. Values without a mark were called inactive. Calls of active or inactive are those of the source. Cut-off read from the data, not from the text of the source: active = growth inhibition above about 70%; inactive = the rest.

Assays:
[1] = NCI Yeast Anticancer Drug Screen. Data for the rad50 strain (AID 155);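 note: 0% = growth of vehicle-only cultures of the same strain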; conditions: S. cerevisiae rad50 strain growth inhibition; at 50.0 µM; hits give high values
Outline: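 Yeast carrying a defined DNA repair defect were exposed to test compounds, and growth was compared with vehicle-treated controls to give percent inhibition.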

[2] = NCI Yeast Anticancer Drug Screen. Data for the mec2-1 strain (AID 157); conditions: S. cerevisiae mec2-1 strain, at 50.0 µM, hits give high values
Outline: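 Each compound was tested on mec2-1 yeast, a strain altered in DNA damage repair or cell cycle control. Growth inhibition is reported relative to vehicle.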

[3] = NCI Yeast Anticancer Drug Screen. Data for the sgs1 mgt1 strain (AID 161);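 note: 0% = growth of cultures given vehicle only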; conditions: S. cerevisiae sgs1 mgt1 strain, at 50.0 µM, hits give high values
Outline: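 Inhibition of yeast growth, normalised to vehicle-treated controls, is reported for a strain bearing genetic alterations in DNA damage repair.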

[4] = NCI Yeast Anticancer Drug Screen. Data for the cln2 rad14 strain (AID 165);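 note: 0% = growth equal to vehicle treated cultures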; conditions: S. cerevisiae cln2 rad14 strain, at 50.0 µM, hits give high values
Outline: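 Test compounds were added to cln2 rad14 yeast cultures; inhibition of growth was then determined by comparison with vehicle treatment.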

[5] = NCI Yeast Anticancer Drug Screen. Data for the bub3 strain (AID 167); conditions: S. cerevisiae bub3 mutant strain, at 50.0 µM, hits give high values
Outline: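 Compounds were applied to a genetically altered yeast strain carrying a cell-cycle control defect. Growth inhibition was scored against vehicle-treated controls.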

[6] = NCI Yeast Anticancer Drug Screen. Data for the mlh1 rad18 strain (AID 175); conditions: S. cerevisiae mlh1 rad18 strain growth inhibition; at 50.0 µM; hits give high values
Outline: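 Inhibition values reflect reduced growth of mutant yeast versus vehicle-treated controls following compound exposure; the mutations affect DNA damage repair.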

| Compound | growth inhibition [1] | growth inhibition [2] | growth inhibition [3] | growth inhibition [4] | growth inhibition [5] | growth inhibition [6] |
| --- | --- | --- | --- | --- | --- | --- |
| CCN(CC)CCC1CCCCN1CC(=O)N1c2cc(Cl)ccc2NC(=O)CC1C (stereo not given) | 24.9% | 0.8% | 15.1% | -6.45% | 1.3% | 20.6% |
| CC1(C)C2CCC1(C)C(NC(=O)COCCOCC(N)=O)C2 (stereo not given) | -45% | -53.1% | -52.6% | -2.55% | -54.9% | -67.3% |
| c1ccc(CN2CCC3(N4CCOCC4)C(C2)N=NN3c2ccccc2)cc1 (stereo not given) | -27.9% | -9.6% | 0.65% | -1.05% | -11.7% | -14.2% |
| OC(CN1CCc2ccccc2C1)c1ccccc1 (stereo not given) | 42.5% | 8.05% | 49% | 27% | 39.4% | 35.8% |
| O=C(Nc1ccc(Cl)cc1)Nc1nnc2nc(C3(c4nc5nnc(NC(=O)Nc6ccc(Cl)cc6)n5[nH]c4=O)CCCC3=O)c(=O)[nH]n12 | -23.3% | -19.5% | -11.7% | -32.2% | 10.9% | -2.75% |
| O=c1[nH]c(Br)nc2c(Br)c[nH]c12 | -17.1% | -0.15% | -18.4% | -12.8% | -22.2% | -18.9% |
| CCOC(=O)c1cc(NC(C)=O)cn1C | 4.4% | 8.8% | -1.15% | -11% | 6.45% | 16.4% |
| COc1ccc(CCC2(C)OCCCO2)cc1 | 9.75% | -0.65% | -0.85% | -6.75% | -5.8% | 17.4% |
| NC(=O)CCC1CCCCN1 (stereo not given) | 27.2% | 18.8% | 6.5% | 5.7% | 1.85% | 2.2% |
| O=C(c1ccco1)N(C(=S)N1CCN(c2ccccc2)CC1)c1ccccc1 | -79.7% | -24.4% | -35.5% | -4.4% | -18.1% | -35.2% |
| CCC(C#N)C1=CCCCCC1 (stereo not given) | 31.8% | 3.75% | 19.4% | 11.7% | 4.6% | 20.6% |
| CCOC(=O)C12CC(COc3ccc([N+](=O)[O-])cc3)ON1OC(COc1ccc([N+](=O)[O-])cc1)C2 (stereo not given) | 23.9% | 7.8% | 17.2% | 2.4% | -3.85% | 28.1% |
| CC1=CC=CNC1(N)Br (stereo not given) | 3.7% | 4% | 15.8% | 19.4% | 7.55% | -4.9% |
| Cc1cccc(/C=N/Nc2ccc([N+](=O)[O-])cc2[N+](=O)[O-])c1C | 11.2% | -6% | -5.1% | -11.2% | -15.6% | 4% |
| Cc1ccc(C)n1-c1ccc(OCC(N)=O)cc1 | 16.3% | 16.1% | 12.7% | -15.7% | 12.6% | 13.9% |
| CCCCCC(=O)OCCCc1ccccc1 | 28.9% | 2.9% | -0.3% | -12.9% | 19.4% | -6.8% |
| O=S(=O)(O)c1cc(N=Nc2cc(S(=O)(=O)O)c3cccnc3c2O)ccc1/C=C/c1ccc(N=Nc2cc(S(=O)(=O)O)c3cccnc3c2O)cc1S(=O)(=O)O.[Na+].[Zn+2] | -15.2% | -8.65% | -9.85% | -75.6% | -44% | -86.7% |
| COc1ccc(C(=O)/C=C/c2ccc(OCCSCCCCCCCCCCSCCOc3ccc(/C=C/C(=O)c4ccc(OC)c(OC)c4)cc3)cc2)cc1OC | -44.4% | -26.1% | -28.2% | -6.35% | -29.6% | -53.6% |

| Compound | growth inhibition [1] | growth inhibition [2] | growth inhibition [3] | growth inhibition [4] | growth inhibition [5] | growth inhibition [6] |
| --- | --- | --- | --- | --- | --- | --- |
| O=[N+]([O-])CC1CCCCC1 | -2.7% | -19.9% | 6.85% | 14.3% | -1.3% | 19.1% |
| COc1ccc(C2C/C(=N/O)c3ccccc3O2)cc1 (stereo not given) | 16.6% | -7.85% | 5.85% | -93.6% | -7.75% | 10.1% |
| CNc1ccc(CC(=O)O)cc1 | -2.75% | 3.85% | -2.45% | -42% | -2.05% | 1.8% |
| C=CCCCCCCCCC(=O)NCCCN1CCOCC1 | 77.5% (active) | 76.1% (active) | 93.5% (active) | 83.6% (active) | 85% (active) | 94.7% (active) |
| NS(=O)(=O)c1ccc(N2C(=O)C(=O)N(c3ccccc3)C2=S)cc1 | -15.8% | -11.9% | -16.2% | -39.4% | -3.75% | -20.5% |
| COc1ccc(/C=C2/SC(=S)NC2=O)cc1S(=O)(=O)O | 2.25% | -6.15% | 8.65% | -10.8% | 9.95% | -1.15% |
| O=C(O)C(O)c1ccc(Cl)c(Cl)c1 (stereo not given) | 29.4% | -24.3% | 7.2% | -13.3% | 15.8% | 11.1% |
| O=C(c1ccc(Cl)cc1)c1onc(-c2ccccc2)c1-c1ccccc1 | -13.6% | 0% | -0.3% | -43.9% | -9.2% | -3.05% |
| O=C1c2ccccc2C2(Br)C(=O)c3ccccc3C12Br (stereo not given) | 98.6% (active) | 99% (active) | 98.8% (active) | 98.5% (active) | 98.5% (active) | 98.9% (active) |
| Cc1cc(NC(=O)N(CCCl)N=O)c(C)cc1NC(=O)c1ccccc1 | 24.5% | -22.5% | 40.5% | -3.4% | -0.5% | 55.2% |
| O=[N+]([O-])c1ccsc1Cl | -7.85% | -3.6% | -14.6% | -40.2% | -4.1% | -5.05% |
| CCN(CC)c1ccc(N=C2C=CC(=O)C(C)=C2)c(C)c1 | -3.05% | -14.6% | -0.9% | -23.4% | 11.8% | 3.05% |
| COC(=O)C1=C(C(=O)OC)C2C=CC1C1C(Cl)=C(Cl)C21 (stereo not given) | -12% | -0.95% | -10.7% | 21.2% | 33.6% | -34% |
| C=CCOCC(COC(=O)CCCCCCCCCCCCCCCCC)OCC=C (stereo not given) | -8.85% | -2.85% | -0.25% | 18.9% | -16.8% | 6.5% |
| O=S(=O)(O)SCCNCCCCc1ccccc1 | -11.2% | -3% | 2.3% | -5.35% | -6.4% | -22.8% |
| O=C1c2cccc3cccc(c23)C(=O)N1CCO | 50.6% | 22.2% | 39.9% | 17.9% | 16.2% | 33.2% |
| CC(=O)OC1C=CC2Oc3ccc(C)cc3C1(C)O2 (stereo not given) | 12.8% | -4.05% | 14.4% | 28.2% | 23.6% | 34.9% |
